Screens from PubChem BioAssay.
ST2 IL33 inh – inhibitors of human ST2 (IL1RL1) binding to IL-33, primary screen, biochemical, AlphaLISA; AlphaLISA ST2-Fc/biotin-IL-33 interaction, 1 h; inhibition, % for hits at 17 µM; 78,000 compounds, 2.3% hits; in the data active = inhibition above about 30%
Target sequence (Q01638 whole entry, looked up): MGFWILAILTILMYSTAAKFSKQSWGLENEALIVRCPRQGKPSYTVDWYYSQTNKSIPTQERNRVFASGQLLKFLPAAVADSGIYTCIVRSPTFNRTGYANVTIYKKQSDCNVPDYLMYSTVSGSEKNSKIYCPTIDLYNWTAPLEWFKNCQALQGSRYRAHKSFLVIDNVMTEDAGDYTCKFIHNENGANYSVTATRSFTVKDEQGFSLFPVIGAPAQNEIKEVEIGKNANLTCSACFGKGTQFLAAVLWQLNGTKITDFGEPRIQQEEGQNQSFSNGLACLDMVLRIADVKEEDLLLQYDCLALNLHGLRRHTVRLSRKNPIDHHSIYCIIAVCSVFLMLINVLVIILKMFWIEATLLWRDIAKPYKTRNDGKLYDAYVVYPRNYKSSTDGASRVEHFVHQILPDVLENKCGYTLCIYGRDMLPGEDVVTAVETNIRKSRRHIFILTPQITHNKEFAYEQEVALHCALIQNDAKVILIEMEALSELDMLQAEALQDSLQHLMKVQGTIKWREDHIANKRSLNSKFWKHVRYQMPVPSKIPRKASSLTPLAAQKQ
A number is an active result; 0 = inactive; ! = repeats disagree. The full list was thinned out, with hits kept by preference.

SMILES	ST2 IL33 inh
COc1ccccc1/C=C/C(=O)Nc1cc2cc([N+](=O)[O-])ccc2oc1=O	0
O=C(CCS(=O)(=O)c1ccc(Br)s1)Nc1cccc(F)c1	0
CCOc1ccc2c(=O)c(-c3ccccc3OC)coc2c1	0
COc1cc(NC(=O)/C=C/c2ccccc2)c2ncccc2c1	35%
N=C1SCC(=O)N1c1ccc(Br)cc1	0
COc1ccc2c(c1)CC(c1nc(Cc3ccc(F)cc3)no1)CO2 (configuration not stated)	0
O=C(NCc1cccnc1)c1cc(C2CC2)on1	0
CC1=C[C@@H](CNC(=O)c2ccccn2)[C@H](C(C)C)C[C@H]1CC(=O)O	0
Cc1ccc(F)cc1NC(=O)c1cnc2n(c1=O)CCS2	0
Cc1cccc(/C(N)=N\OC(=O)c2ccc3c(c2)OCO3)c1	0
Cc1ccc(NC(=O)C2CCCCC2)cc1OCc1cc(=O)n2cccc(C)c2n1	0
COc1cccc(/C=C2/SC(N3CCCC3)=NC2=O)c1OC	0
Oc1ccc(SCCCCN2CCOCC2)cc1	0
NC(=O)CSc1nc2c(sc3ccccc32)c(=O)n1CCO	0
CN(C)C(=NS(=O)(=O)c1ccc(Br)cc1)c1ccccc1	0
CN1CCCN(Cc2cccc(Cl)c2)CC1	0
COc1ccccc1/C=C/C1=NC(=C\c2ccc(SC)cc2)/C(=O)O1	0
O=C(CN(c1ccccc1)S(=O)(=O)c1ccccc1)N1CCN(c2ccc(F)cc2)CC1	0
O=C(CC(c1ccccc1)c1ccc(Cl)cc1)NCCc1cnccn1 (configuration not stated)	0
N#Cc1c(N)sc2c1CCCC2	31.0%
O=C(O)c1cccc(NC(=O)C(c2ccccc2)c2ccccc2)c1	0
CC(C(=O)O)n1c(Cc2ccccc2)n[nH]c1=O (configuration not stated)	0
Cc1ccc(Nc2nnc(Cc3ccc(Cl)cc3)c(=O)[nH]2)c(C)c1	0
CCCCNC(=O)C(C)Sc1nc2nc(C)cc(C)n2n1 (configuration not stated)	0
COC(=O)c1ccccc1Sc1c(-c2ccccc2)nc2sccn12	0
SMILES	ST2 IL33 inh
O=C(O)c1ccccc1NC(=O)C1CCCN1C(=O)c1ccc([N+](=O)[O-])cc1 (configuration not stated)	0
COc1cc2c(cc1OC)C(C(=O)N1CCOCC1)C(c1ccccc1F)N(C)C2=O (configuration not stated)	0
COc1ccc(CCNC(C)=O)cc1	0
Cc1ccn2c(NC(=O)CCc3ccccc3)c(-c3cccs3)nc2c1	0
COc1ccc(/C=C(\C#N)c2nc(-c3cccc([N+](=O)[O-])c3)cs2)cc1O	35%
O=C(CN1CCN(Cc2ccccc2F)C1=O)N1CCCC1	0
CC(=O)C(C(=N)N1CCOCC1)=C(C)O	0
COc1ccc2nc3c(nc2c1)C(=O)c1ccccc1-3	32%
COc1ccc2nc(N3CCC(C(=O)NCc4ccccn4)CC3)sc2c1	0
COc1ccccc1OCC(=O)N1CCc2c(cnc(C)c2CNC(=O)Cc2ccsc2)C1	0
CN(C(=O)c1cccs1)C(Cc1ccccc1)C1CCN(C(=O)C2=CCCC2)CC1 (configuration not stated)	0
COc1ccc2cc(C(N)=O)c(=Nc3ccc(C)cc3)oc2c1	0
COc1ccc(NC(=O)N[C@H]2[C@H](O)[C@@H](N3CCC(Cc4ccccc4)CC3)[C@@H]3OC[C@H]2O3)cc1	0
O=C(O)c1ccccc1N=Cc1nc(-c2ccccc2F)oc1O	0
COc1ccc(NC2=CC(=NS(=O)(=O)c3ccc(Cl)cc3)c3ccccc3C2=O)cc1	93%
COc1ccc(-c2cc(=O)c3cc(Br)ccc3o2)cc1OC	31%
Cc1cc(N2CCN(C)CC2)nc2ccc(NC(=O)C3CCCCC3)cc12	0
Nc1nnc(-c2ccccc2)o1	0
CN1C[C@@H](NS(=O)(=O)c2ccccc2)C[C@H]1c1nc(-c2ccccc2)no1	0
Cc1ccc(-c2csc(/C(C#N)=C/c3ccco3)n2)cc1	63%
c1csc(-c2noc(CN3CCN(Cc4ccc5c(c4)OCO5)CC3)n2)c1	0
CC(=O)Nc1ccc(S(=O)(=O)N2CCC(n3c(Cc4ccccc4)nc4cccnc43)CC2)cc1	0
COc1cccc(OC)c1C(=O)Nc1c2c(nn1C(C)(C)C)CS(=O)C2 (configuration not stated)	0
O=C(NC1CCCC1)C1c2ccccc2C(=O)N1Cc1ccc(F)cc1 (configuration not stated)	0
O=C1CC(c2ccccc2)CC2=C1C(c1ccccc1Br)Nc1ccccc1N2 (configuration not stated)	0
SMILES	ST2 IL33 inh
O=C(Nc1ccc(I)cc1)c1ccc(Cl)cc1Cl	0
Cc1ccc(S(=O)(=O)N2CCc3ccccc32)cc1[N+](=O)[O-]	36.0%
CC1=C(C(=O)Nc2cccnc2)C(c2ccc(OCc3ccccc3)cc2)n2nnnc2N1 (configuration not stated)	0
Cc1ccc(NC(=O)c2cc3c(=O)n4ccccc4nc3n2C)cc1C	0
COc1ccccc1NC(=O)c1ccco1	0
CC(C)(C)c1ccc(S(N)(=O)=O)cc1	0
O=c1[nH]c(CN2CCOCC2)nc2c1C1(CCCC1)Cc1ccccc1-2	0
Cc1ccc(N=Cc2cc(Cl)cc([N+](=O)[O-])c2O)c(O)c1	35%
COc1cccc(NC(=O)N[C@H]2[C@H](O)[C@@H](N3CCN(C(C)=O)CC3)[C@@H]3OC[C@H]2O3)c1	0
Cc1nc(Nc2ccccc2C)c([N+](=O)[O-])[nH]1	0
COc1ccc(S(=O)(=O)NC2CC(C)(C)NC(C)(C)C2)cc1OC	0
Oc1cccc2ccc(/C=C/c3cc4c(cc3Br)OCO4)nc12	32.0%
O=[N+]([O-])c1ccc(N2CCN(Cc3ccc(Br)s3)CC2)cc1	36.0%
O=C(COc1ccc(Cl)cc1)Nc1cccc(C(F)(F)F)c1	0
CO/N=C\c1c(Sc2ccc(Cl)cc2)nc2ccccn2c1=O	0
Cc1ccc(C2=N/C(=C\c3ccc([N+](=O)[O-])cc3)C(=O)O2)cc1[N+](=O)[O-]	0
O=S(=O)(O)c1ccc(Nc2ccccc2)cc1	0
NNC(=O)CN1CCN(Cc2ccc3c(c2)OCO3)CC1	0
CCSc1nc(CC(=O)NCc2cc(CC)no2)cs1	0
Cc1ccc(C(=O)NCCC(=O)N2CCc3nc(C)n(C)c(=O)c3CC2)cc1	0
CCOc1ccc(C(=O)c2cccc([N+](=O)[O-])c2)cc1	31%
COc1ccc(Nc2cc(C)nc(N3CCN(S(=O)(=O)c4ccc(C)cc4C)CC3)n2)cc1	0
O=C(O)c1cccc(NC2=CC(=NS(=O)(=O)c3ccc(F)cc3)c3ccccc3C2=O)c1	45%
CCOc1ccc(N2C(=O)/C(=C\c3ccccc3OC)N=C2c2ccc(OC)c(OC)c2)cc1	39.0%
CCOC(=O)C1CCN(C(=O)CN2C(=O)C3CCCCN3c3ccc(C(=O)N(C)C)cc32)CC1 (configuration not stated)	0
COc1ccc(N=Cc2ccc(OCc3ccccc3)cc2)cc1OC	33.0%
COCCn1c(CNC(=O)c2ccccc2F)nc2cccnc21	0
Cn1c(=O)cc2c3c(c(Nc4ccccc4)ccc31)C(=O)c1ccccc1-2	40.0%
Cc1ccc2ccc(C(Nc3ccccn3)c3cccnc3)c(O)c2n1 (configuration not stated)	0
